Assay results taken from article PMC5700166.

target: T1, GST-Co-NF-kB (Capsaspora owczarzaki, UniProt F1ARL5 200-546); test: protein-binding microarray (PBM); PBM: ~300 nM protein, 6 mM HEPES pH 7.8, 80 mM KCl, 0.5 mM EDTA, 0.5 mM EGTA, 6% glycerol, 35 ng/ul poly-dIdC, 1% milk, 1 h, room temperature; Ap Aiptasia and Nv Nematostella (sea anemones) / Co Capsaspora / Aq Amphimedon (sponge) / Dm Drosophila / Hu human; RHD is the Rel homology domain; high values mean tight binding; settings: dsDNA, one strand shown
T1 sequence: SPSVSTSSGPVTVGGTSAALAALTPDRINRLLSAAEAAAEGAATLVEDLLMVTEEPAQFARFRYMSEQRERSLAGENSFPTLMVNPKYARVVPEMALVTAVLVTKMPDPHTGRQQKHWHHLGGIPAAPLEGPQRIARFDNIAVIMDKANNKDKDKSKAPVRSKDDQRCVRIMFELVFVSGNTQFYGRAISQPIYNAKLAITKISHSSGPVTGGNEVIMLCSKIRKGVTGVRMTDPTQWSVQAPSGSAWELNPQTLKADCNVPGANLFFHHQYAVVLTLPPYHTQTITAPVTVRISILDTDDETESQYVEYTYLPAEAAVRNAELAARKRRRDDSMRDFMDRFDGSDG

| Sequence | binding signal |
| --- | --- |
| CCGATTAACATCAAGGGAATTCCTGATGTTAATCGGGTCTTGATTCGCTTGACGCTGCTG | 3.76 z-score |
| CCGATTAACATCAAATCCCCCCCTGATGTTAATCGGGTCTTGATTCGCTTGACGCTGCTG | 9.25 z-score |
| CCGATTAACATCAAGGGGGGGACTGATGTTAATCGGGTCTTGATTCGCTTGACGCTGCTG | 5.71 z-score |
| CCGATTAACATCAAATAAGCCCCTGATGTTAATCGGGTCTTGATTCGCTTGACGCTGCTG | 1.15 z-score |
| CCGATTAACATCAACTATCCCCCTGATGTTAATCGGGTCTTGATTCGCTTGACGCTGCTG | 6.08 z-score |
| CCGATTAACATCAGGGGGGGTAATGATGTTAATCGGGTCTTGATTCGCTTGACGCTGCTG | 6.38 z-score |

target: T2, GST-Dm-Relish (Drosophila melanogaster, UniProt Q94527 99-473); test: as above; settings: dsDNA, one strand shown
T2 sequence: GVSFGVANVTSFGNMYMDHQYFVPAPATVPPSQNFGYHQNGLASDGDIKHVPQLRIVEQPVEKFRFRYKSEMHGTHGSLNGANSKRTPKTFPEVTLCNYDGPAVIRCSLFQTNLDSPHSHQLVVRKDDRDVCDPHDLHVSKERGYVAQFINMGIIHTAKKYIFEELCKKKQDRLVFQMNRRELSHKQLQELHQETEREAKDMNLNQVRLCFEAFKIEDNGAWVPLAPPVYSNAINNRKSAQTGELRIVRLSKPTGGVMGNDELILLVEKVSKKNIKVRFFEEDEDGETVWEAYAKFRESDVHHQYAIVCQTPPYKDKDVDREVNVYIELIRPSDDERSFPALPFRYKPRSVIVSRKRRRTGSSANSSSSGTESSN

| Sequence | binding signal |
| --- | --- |
| CCGATTAACATCAAAGAGCCCCCTGATGTTAATCGGGTCTTGATTCGCTTGACGCTGCTG | 3.94 z-score |
| CCGATTAACATCAGAAATGCCCCTGATGTTAATCGGGTCTTGATTCGCTTGACGCTGCTG | 4.09 z-score |
| CCGATTAACATCAAGGGGGATACTGATGTTAATCGGGTCTTGATTCGCTTGACGCTGCTG | 3.41 z-score |
| CCGATTAACATCAAAAGCCCCCATGATGTTAATCGGGTCTTGATTCGCTTGACGCTGCTG | 6.91 z-score |
| CCGATTAACATCAAACCACCCCCTGATGTTAATCGGGTCTTGATTCGCTTGACGCTGCTG | 2.92 z-score |
| CCGATTAACATCAATTCCCCCCGTGATGTTAATCGGGTCTTGATTCGCTTGACGCTGCTG | 5.54 z-score |
| CCGATTAACATCAGGACCTTCCCTGATGTTAATCGGGTCTTGATTCGCTTGACGCTGCTG | 1.9 z-score |
| CCGATTAACATCAGAAAATCACCTGATGTTAATCGGGTCTTGATTCGCTTGACGCTGCTG | 6.91 z-score |
| CCGATTAACATCACCCTCGAGGGTGATGTTAATCGGGTCTTGATTCGCTTGACGCTGCTG | 1.08 z-score |
| CCGATTAACATCAGGGCCTTTTGTGATGTTAATCGGGTCTTGATTCGCTTGACGCTGCTG | 5.05 z-score |
| CCGATTAACATCAATCCACCCCCTGATGTTAATCGGGTCTTGATTCGCTTGACGCTGCTG | 2.99 z-score |
| CCGATTAACATCAGGCGAACCCCTGATGTTAATCGGGTCTTGATTCGCTTGACGCTGCTG | 1.37 z-score |
| CCGATTAACATCAGGGAAACTTATGATGTTAATCGGGTCTTGATTCGCTTGACGCTGCTG | 2.25 z-score |
| CCGATTAACATCAGATAAACCCCTGATGTTAATCGGGTCTTGATTCGCTTGACGCTGCTG | 5.22 z-score |
| CCGATTAACATCAGGACATACCCTGATGTTAATCGGGTCTTGATTCGCTTGACGCTGCTG | 2.79 z-score |
| CCGATTAACATCAGGGGCTTCCATGATGTTAATCGGGTCTTGATTCGCTTGACGCTGCTG | 6.97 z-score |

| Sequence | binding signal |
| --- | --- |
| CCGATTAACATCAGGACTGCCCCTGATGTTAATCGGGTCTTGATTCGCTTGACGCTGCTG | 3.18 z-score |
| CCGATTAACATCAGGAAATACCCTGATGTTAATCGGGTCTTGATTCGCTTGACGCTGCTG | 7.3 z-score |
| CCGATTAACATCAGGAAGATCCCTGATGTTAATCGGGTCTTGATTCGCTTGACGCTGCTG | 2.71 z-score |
| CCGATTAACATCAGGGAGTGCCCTGATGTTAATCGGGTCTTGATTCGCTTGACGCTGCTG | 3.85 z-score |
| CCGATTAACATCACGGAAACACCTGATGTTAATCGGGTCTTGATTCGCTTGACGCTGCTG | 1.78 z-score |
| CCGATTAACATCAGGATATCCCCTGATGTTAATCGGGTCTTGATTCGCTTGACGCTGCTG | 7.25 z-score |
| CCGATTAACATCAAAAAATCACCTGATGTTAATCGGGTCTTGATTCGCTTGACGCTGCTG | 8.12 z-score |
| CCGATTAACATCAAGGGAATTCCTGATGTTAATCGGGTCTTGATTCGCTTGACGCTGCTG | 7.95 z-score |
| CCGATTAACATCAAATCCCCCCCTGATGTTAATCGGGTCTTGATTCGCTTGACGCTGCTG | 7.98 z-score |
| CCGATTAACATCAAGGGGGGGACTGATGTTAATCGGGTCTTGATTCGCTTGACGCTGCTG | 4.41 z-score |
| CCGATTAACATCACGGAAATACCTGATGTTAATCGGGTCTTGATTCGCTTGACGCTGCTG | 2.56 z-score |
| CCGATTAACATCAGAAAAACACCTGATGTTAATCGGGTCTTGATTCGCTTGACGCTGCTG | 3.66 z-score |
| CCGATTAACATCAGGTGTTTCCATGATGTTAATCGGGTCTTGATTCGCTTGACGCTGCTG | 2.26 z-score |
| CCGATTAACATCACGGGCTTCCCTGATGTTAATCGGGTCTTGATTCGCTTGACGCTGCTG | 7.65 z-score |
| CCGATTAACATCAAATAAGCCCCTGATGTTAATCGGGTCTTGATTCGCTTGACGCTGCTG | 4.29 z-score |
